Test systems include NCI-H23 lung; NCI-H226 lung; NCI-H322M lung; HOP-62 NSCLC; NCI-H460 lung; HOP-92 NSCLC; NCI-H522 lung; 786-0 renal; COLO 205 colon; DU-145 prostate; K-562 leukemia; MALME-3M melanoma; MDA-MB-231 breast; SF-268 CNS; SF-295 CNS; SF-539 CNS; UACC-257 melanoma; M14 melanoma; RXF 393 renal; A549/ATCC NSCLC.
Common to all, as to experiment: NCI-60 one-dose screen, 48 h (100 = growth as untreated, 0 = no growth, -100 = all killed)
What all share (conditions): 10 µM unless noted

Experimental findings from PubChem BioAssay (NCI) are described below.

Compounds without any hit were thinned out: in the full panel of roughly 83,000, 20% have a hit.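 Single-dose data. Exposure time 48 hours. Values below 10 considered active.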 Unmarked numbers belong to inactive results. Activity calls are given as the source filed them.

As to `COc1cc(COC(=O)CCCCC[P+](c2ccccc2)(c2ccccc2)c2ccccc2)c(OC)c2c1OCO2`, the growth was 51.9% with NCI-H23 lung; 67.6% in the test on NCI-H226 lung; 84.1% in the test on NCI-H322M lung; 79.2% in the test on HOP-62 NSCLC; 64.5% with NCI-H460 lung; 20.1% in the test on HOP-92 NSCLC. Besides, the growth is 50.2% in the test on NCI-H522 lung; 91.9% in the test on 786-0 renal; 71.4% with COLO 205 colon; 83.5% in the test on DU-145 prostate; 19.4% in the test on K-562 leukemia; 5.27% (active) in the test with MALME-3M melanoma. Besides, the growth in the test on MDA-MB-231 breast is 70.2%; with SF-268 CNS, 75.1%; in the test with SF-295 CNS it was 76.9%; with SF-539 CNS, 78.2%; in the test with UACC-257 melanoma it was 15.6%; with M14 melanoma, 43.3%.
Take `COc1ccccc1/C=N/NC1=NC2C(N1)N(C)C(=O)N2C` (stereo unspecified): the growth is 100% in the test on NCI-H23 lung; 90.4% in the test with NCI-H226 lung; 95.5% in the test on NCI-H322M lung; 92% with HOP-62 NSCLC; 102% in the test on NCI-H460 lung; 93.5% in the test on HOP-92 NSCLC. Further, the growth in the test on NCI-H522 lung is 103%; in the test with 786-0 renal, 102%; with COLO 205 colon, 101%; in the test with DU-145 prostate it was 112%; in the test with K-562 leukemia, 99.5%; with MALME-3M melanoma, 93.6%. Further, the growth in the test on MDA-MB-231 breast was 99.8%; with SF-268 CNS, 101%; in the test on SF-295 CNS it was 104%; in the test on SF-539 CNS it was 97.6%; with UACC-257 melanoma, 98.3%; in the test with M14 melanoma, 99.7%.
As to `N#Cc1c(Nc2ccccc2)nn2cc(-c3nc4ccccc4s3)c(N)nc12`, the growth in the test with NCI-H23 lung is 60.3%; in the test on NCI-H226 lung it was 65.6%; with NCI-H322M lung it was 86.2%; in the test on HOP-62 NSCLC it was 92.9%; with NCI-H460 lung, 61.8%; in the test on HOP-92 NSCLC, 80.6%. In addition, the growth with NCI-H522 lung was 72.8%; with 786-0 renal, 76.3%; in the test with COLO 205 colon, 114%; in the test on DU-145 prostate it was 66%; in the test on K-562 leukemia it was 74.8%; in the test with MALME-3M melanoma, 40.4%. Also, the growth was 72.5% with MDA-MB-231 breast; 87.8% with RXF 393 renal; 70% in the test with SF-268 CNS; 99% in the test with SF-295 CNS; 58% in the test on SF-539 CNS; 83.7% in the test on UACC-257 melanoma. In addition, in the test with M14 melanoma, the growth is 58.8%.
With `O=S(=O)(NCCCNc1nccc(-c2c(-c3ccccc3)nc3occn23)n1)c1ccc(Cl)cc1`, the growth in the test on NCI-H23 lung is 94.2%; in the test with NCI-H226 lung it was 75.3%; in the test on NCI-H322M lung it was 99.9%; with HOP-62 NSCLC, 95.1%; in the test on NCI-H460 lung it was 85%; in the test on HOP-92 NSCLC, 93.8%. In addition, the growth with NCI-H522 lung is 77.9%; in the test on 786-0 renal, 82.5%; in the test with COLO 205 colon, 69.1%; with DU-145 prostate, 85.5%; in the test with K-562 leukemia, 50.6%; in the test with MALME-3M melanoma it was 91.8%. The growth was 93.3% in the test with MDA-MB-231 breast; 80% with SF-268 CNS; 93.3% in the test with SF-295 CNS; 110% in the test on SF-539 CNS; 105% in the test with UACC-257 melanoma; 71% with M14 melanoma.
For the molecule `Cc1ccc2nc3c(cc2c1)CSc1nnc(-c2ccc[nH]c2=S)n1N3`, the growth with NCI-H23 lung is 98.6%; in the test on NCI-H226 lung, 91.5%; in the test on NCI-H322M lung, 99.9%; with HOP-62 NSCLC, 95.8%; with NCI-H460 lung it was 99.2%; in the test on HOP-92 NSCLC, 102%. Besides, the growth is 83.7% with NCI-H522 lung; 98.7% in the test with 786-0 renal; 110% with COLO 205 colon; 113% in the test on DU-145 prostate; 93% in the test with K-562 leukemia; 97.7% in the test with MALME-3M melanoma. Besides, the growth with MDA-MB-231 breast is 93.4%; with SF-268 CNS, 89.5%; in the test with SF-295 CNS, 108%; with SF-539 CNS, 97.3%; in the test with UACC-257 melanoma it was 103%; in the test with M14 melanoma, 93%.
In the case of `O=C(O)/C=C\C(=O)N1C/C(=C\c2ccccc2Cl)C(=O)/C(=C/c2ccccc2Cl)C1`, the growth in the test with NCI-H23 lung is -24.9% (active); in the test on NCI-H226 lung it was -85% (active); in the test with NCI-H322M lung it was 4.69% (active); with HOP-62 NSCLC, -24% (active); in the test on NCI-H460 lung, -40.9% (active); in the test with HOP-92 NSCLC, 2.77% (active). Moreover, the growth is -87.2% (active) in the test with NCI-H522 lung; 7.96% (active) in the test with A549/ATCC NSCLC; -67.4% (active) in the test with COLO 205 colon; -34.2% (active) in the test on DU-145 prostate; 8.25% (active) in the test on K-562 leukemia; 2.25% (active) in the test with MALME-3M melanoma. Also, the growth in the test with MDA-MB-231 breast is -15.4% (active); in the test with RXF 393 renal it was -95.8% (active); in the test with SF-268 CNS it was -33.7% (active); in the test with SF-295 CNS it was -13% (active); in the test on SF-539 CNS, -20.9% (active); with UACC-257 melanoma, 67.3%. Besides, in the test with M14 melanoma, the growth was 12%.
As for `COc1cc(NCC(O)CN(CC(C)C)C2CCCC2)c2ncccc2c1` (stereo unspecified), the growth with NCI-H23 lung was 77.6%; in the test on NCI-H226 lung it was 94.3%; with NCI-H322M lung, 110%; with HOP-62 NSCLC it was 86.5%; in the test on NCI-H460 lung it was 89.4%; in the test with HOP-92 NSCLC, 73.8%. Besides, the growth was 70.6% in the test with NCI-H522 lung; 89.3% in the test with 786-0 renal; 98.4% with DU-145 prostate; 73.2% in the test on K-562 leukemia; 147% in the test with MALME-3M melanoma; 66.8% in the test with MDA-MB-231 breast. Besides, the growth in the test on SF-268 CNS is 82.7%; in the test with SF-295 CNS it was 92.2%; in the test with SF-539 CNS, 99.8%; with UACC-257 melanoma, 85.5%; with M14 melanoma, 95.8%.
On to `Cc1nn(-c2ccccc2)c(N2CCOCC2)c1/C=N/N=c1\sc2ccccc2n1C`, for which the growth in the test with NCI-H23 lung is 79%; in the test on NCI-H226 lung it was 73.8%; in the test with NCI-H322M lung it was 92.6%; in the test with HOP-62 NSCLC, 99.4%; in the test with NCI-H460 lung it was 39.6%; in the test with HOP-92 NSCLC, 53%. Besides, the growth was 81.5% in the test with NCI-H522 lung; 96.7% with 786-0 renal; 82.7% in the test on COLO 205 colon; 100% in the test with DU-145 prostate; 41.7% in the test with K-562 leukemia; 99.4% with MALME-3M melanoma. For the same molecule, the growth in the test with MDA-MB-231 breast is 52.3%; with RXF 393 renal, 88.6%; in the test with SF-268 CNS it was 85%; with SF-295 CNS, 89.3%; with SF-539 CNS it was 84.7%; with UACC-257 melanoma, 87.8%. Besides, in the test with M14 melanoma, the growth is 87.5%.
